# Measured values reported in PubChem BioAssay (NCATS).
# Inconclusive results are not listed. Entries that show only a call come without a potency. Activity calls are given as the source filed them. Unless noted, calls follow the shape of the dose curve; as a rule, active = well fitted curve in the direction sought with a large enough effect; inconclusive = small, poorly fitted or top-dose-only effect, or another doubt; inactive = no such curve, though single readings can be large; an effect the other way counts as inactive or inconclusive.
# Key:
# [1] = molecular target: Calcium and integrin-binding protein 1 (Homo sapiens) (UniProt Q99828); experiment: Primary qHTS for Identification of Calcium Integrin Binding Protein 1 (CIB1) Competitor (AID 1508620);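 also: GST tagged CIB1 binding a fluorescein labelled alphaIIb integrin peptide tracer; top concentration of the series differs between compounds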
# Chain of Calcium and integrin-binding protein 1 (Homo sapiens) (Q99828 whole entry, looked up): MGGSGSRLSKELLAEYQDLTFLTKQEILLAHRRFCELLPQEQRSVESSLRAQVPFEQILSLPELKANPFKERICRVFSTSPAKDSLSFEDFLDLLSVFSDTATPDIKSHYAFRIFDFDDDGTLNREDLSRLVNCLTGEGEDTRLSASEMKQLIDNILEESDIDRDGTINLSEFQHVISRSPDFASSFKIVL
# Method in brief: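 Fluorescence polarization competition: GST-tagged CIB1 (1 uM final) preincubated with compound 15 min at room temperature, then FITC-labelled alphaIIb peptide (100 nM final) added. After 15 min at room temperature, polarization read at Ex 480/Em 540.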
# [2] = molecular target: Rap guanine nucleotide exchange factor 3 (Homo sapiens) (UniProt O95398); experiment: Confirmatory qHTS for antagonist of cAMP-regulated guanine nucleotide exchange factor 3 (EPAC1) (AID 1645880); also: nearly all actives have a fitted effect of over 55% in size
# Chain of Rap guanine nucleotide exchange factor 3 (Homo sapiens) (O95398 whole entry, looked up): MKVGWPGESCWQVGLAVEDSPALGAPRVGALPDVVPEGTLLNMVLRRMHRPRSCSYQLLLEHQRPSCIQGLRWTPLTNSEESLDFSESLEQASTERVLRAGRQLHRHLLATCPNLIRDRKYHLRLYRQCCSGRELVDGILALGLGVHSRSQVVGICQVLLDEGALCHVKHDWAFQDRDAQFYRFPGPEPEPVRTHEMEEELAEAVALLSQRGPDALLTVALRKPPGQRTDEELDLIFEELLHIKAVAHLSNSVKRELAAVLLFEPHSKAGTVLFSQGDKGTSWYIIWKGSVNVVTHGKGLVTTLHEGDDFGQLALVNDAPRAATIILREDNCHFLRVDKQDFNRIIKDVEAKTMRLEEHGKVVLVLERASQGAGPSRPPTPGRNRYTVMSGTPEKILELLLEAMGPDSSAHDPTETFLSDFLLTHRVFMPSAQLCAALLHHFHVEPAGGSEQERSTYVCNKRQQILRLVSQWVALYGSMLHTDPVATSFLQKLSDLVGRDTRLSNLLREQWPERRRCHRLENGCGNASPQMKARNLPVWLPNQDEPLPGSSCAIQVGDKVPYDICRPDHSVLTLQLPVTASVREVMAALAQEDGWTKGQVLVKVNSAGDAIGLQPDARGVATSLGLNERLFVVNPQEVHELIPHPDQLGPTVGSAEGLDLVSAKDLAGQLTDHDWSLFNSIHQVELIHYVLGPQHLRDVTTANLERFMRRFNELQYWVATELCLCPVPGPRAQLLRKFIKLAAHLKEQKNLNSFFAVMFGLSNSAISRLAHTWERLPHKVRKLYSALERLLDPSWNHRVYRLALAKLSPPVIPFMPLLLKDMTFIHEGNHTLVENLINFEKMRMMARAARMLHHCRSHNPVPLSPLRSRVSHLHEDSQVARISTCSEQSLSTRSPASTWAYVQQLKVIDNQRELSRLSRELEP
# Method in brief: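 Nucleotide exchange uses 100 nM EPAC1, 250 nM RAP1B-BODIPY-GDP and 50 uM GDP, with compounds in a concentration-titration series. After 5 min at room temperature, fluorescence (480 nm ex/540 nm em) is read every 5 min for 30 min. Data are normalized to control ATA and DMSO.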
# [3] = molecular target: Rap guanine nucleotide exchange factor 3 (Homo sapiens) (UniProt O95398); experiment: Confirmatory qHTS for agonist of cAMP-regulated guanine nucleotide exchange factor 3 (EPAC1) (AID 1645881);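 also: EPAC1 catalysed release of BODIPY-GDP from Rap1B seen as fluorescence loss; nearly all actives have a fitted effect of over 75% in size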
# [4] = molecular target: Rap guanine nucleotide exchange factor 4 (Homo sapiens) (UniProt Q8WZA2); experiment: Confirmatory qHTS for agonist of cAMP-regulated guanine nucleotide exchange factor 4 (EPAC2) (AID 1645884);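 also: nucleotide exchange releases bodipy-GDP from Rap1 and this lowers its fluorescence; nearly all actives have a fitted effect of over 65% in size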
# Chain of Rap guanine nucleotide exchange factor 4 (Homo sapiens) (Q8WZA2 whole entry, looked up): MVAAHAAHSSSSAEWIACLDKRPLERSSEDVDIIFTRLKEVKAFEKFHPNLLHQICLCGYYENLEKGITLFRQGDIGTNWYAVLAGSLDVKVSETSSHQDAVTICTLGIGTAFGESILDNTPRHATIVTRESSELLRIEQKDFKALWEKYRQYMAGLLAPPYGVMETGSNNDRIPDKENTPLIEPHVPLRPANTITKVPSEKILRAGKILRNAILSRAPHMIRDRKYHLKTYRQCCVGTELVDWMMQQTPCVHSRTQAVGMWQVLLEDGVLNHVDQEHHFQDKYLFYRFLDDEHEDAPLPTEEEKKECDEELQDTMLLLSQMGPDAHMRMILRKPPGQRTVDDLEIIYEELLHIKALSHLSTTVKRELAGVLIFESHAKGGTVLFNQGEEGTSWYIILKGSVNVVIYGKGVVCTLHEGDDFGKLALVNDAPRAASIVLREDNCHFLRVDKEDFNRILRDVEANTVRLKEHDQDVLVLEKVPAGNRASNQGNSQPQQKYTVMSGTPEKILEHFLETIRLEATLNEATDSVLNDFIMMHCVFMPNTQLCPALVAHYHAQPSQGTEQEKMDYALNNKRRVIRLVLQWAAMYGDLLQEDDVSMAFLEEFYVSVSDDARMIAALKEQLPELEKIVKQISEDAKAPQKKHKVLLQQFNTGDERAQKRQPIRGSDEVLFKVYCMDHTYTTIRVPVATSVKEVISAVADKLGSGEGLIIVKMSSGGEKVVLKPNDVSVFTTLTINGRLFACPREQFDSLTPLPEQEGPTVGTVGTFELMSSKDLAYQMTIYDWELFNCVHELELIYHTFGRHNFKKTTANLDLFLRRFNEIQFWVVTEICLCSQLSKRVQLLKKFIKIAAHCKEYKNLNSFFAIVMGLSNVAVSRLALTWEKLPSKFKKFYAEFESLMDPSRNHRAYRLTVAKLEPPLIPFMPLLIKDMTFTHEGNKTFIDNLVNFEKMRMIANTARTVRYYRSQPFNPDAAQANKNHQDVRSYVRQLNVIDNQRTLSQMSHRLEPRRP
# [5] = molecular target: Rap guanine nucleotide exchange factor 3 (Homo sapiens) (UniProt O95398); experiment: Counterscreen qHTS for agonist of cAMP-regulated guanine nucleotide exchange factor 3 (EPAC1) (AID 1645889); also: nearly all actives have a fitted effect of over 40% in size
# Method in brief: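 Rap1B–BODIPY-GDP (250 nM) with 50 uM GDP; compounds pin-transferred to 9.74 nM–152 uM final (activator) or from 7.32 nM upwards (inhibitor). Fluorescence Ex/Em 480/540 nm read at 5 and 30 min, then after adding cAMP or buffer, at room temperature.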
# [6] = Primary qHTS for inhibitors of nuclear receptor binding SET domain protein 2 (NSD2) in an isogenic RCH-ACV NSD2 p.E1099K mutant (9B) (AID 1645876); also: potency is read from the fitted curve at half-maximal effect; nearly all actives have a fitted effect of over 70% in size
# [7] = Primary qHTS for inhibitors of nuclear receptor binding SET domain protein 2 (NSD2) in an RCH-ACV wild type WT cells (2C) (AID 1645877); also: potency is read from the fitted curve at half-maximal effect; nearly all actives have a fitted effect of over 70% in size
# [8] = molecular target: Catechol O-methyltransferase (Homo sapiens) (UniProt P21964); experiment: Confirmatory Screen for Target Class Profiling of Small Molecule Inhibitors of Methyltransferases (AID 1745852; calls by dose curve; also: potency is read from the fitted curve at half-maximal effect); conditions: MTase-Glo luminescence, SAH detection, recombinant enzyme; measured here: COMT max response; stronger effect = lower value
# Chain of Catechol O-methyltransferase (Homo sapiens) (P21964 whole entry, looked up): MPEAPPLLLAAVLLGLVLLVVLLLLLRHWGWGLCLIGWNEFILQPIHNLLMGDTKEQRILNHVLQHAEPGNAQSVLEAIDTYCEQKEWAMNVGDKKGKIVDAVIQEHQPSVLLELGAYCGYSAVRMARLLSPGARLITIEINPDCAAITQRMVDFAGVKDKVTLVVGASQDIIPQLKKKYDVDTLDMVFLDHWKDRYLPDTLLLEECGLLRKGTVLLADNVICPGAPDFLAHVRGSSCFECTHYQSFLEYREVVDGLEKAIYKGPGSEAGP
# [9] = molecular target: Guanidinoacetate N-methyltransferase (Homo sapiens) (UniProt Q14353); experiment: as above; conditions: MTase-Glo luminescence, SAH detection, recombinant enzyme; activity change, negative = inhibition: at 57.3 µM (top of the series)
# [10] = molecular target: Nicotinamide N-methyltransferase (Homo sapiens) (UniProt P40261); experiment: as above; conditions: MTase-Glo luminescence, SAH detection, recombinant enzyme; measured here: NNMT max response; stronger effect = lower value
# Chain of Nicotinamide N-methyltransferase (Homo sapiens) (P40261 whole entry, looked up): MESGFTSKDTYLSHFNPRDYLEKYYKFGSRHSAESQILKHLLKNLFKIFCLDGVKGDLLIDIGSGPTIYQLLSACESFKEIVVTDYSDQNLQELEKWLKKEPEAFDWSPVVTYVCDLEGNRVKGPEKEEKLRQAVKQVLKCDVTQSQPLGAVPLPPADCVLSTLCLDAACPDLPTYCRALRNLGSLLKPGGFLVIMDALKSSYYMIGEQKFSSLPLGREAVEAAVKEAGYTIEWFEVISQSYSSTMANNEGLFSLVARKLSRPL
# [11] = molecular target: Phenylethanolamine N-methyltransferase (Homo sapiens) (UniProt P11086); experiment: as above; conditions: MTase-Glo luminescence, SAH detection, recombinant enzyme; measured here: PNMT max response; stronger effect = lower value
# Chain of Phenylethanolamine N-methyltransferase (Homo sapiens) (P11086 whole entry, looked up): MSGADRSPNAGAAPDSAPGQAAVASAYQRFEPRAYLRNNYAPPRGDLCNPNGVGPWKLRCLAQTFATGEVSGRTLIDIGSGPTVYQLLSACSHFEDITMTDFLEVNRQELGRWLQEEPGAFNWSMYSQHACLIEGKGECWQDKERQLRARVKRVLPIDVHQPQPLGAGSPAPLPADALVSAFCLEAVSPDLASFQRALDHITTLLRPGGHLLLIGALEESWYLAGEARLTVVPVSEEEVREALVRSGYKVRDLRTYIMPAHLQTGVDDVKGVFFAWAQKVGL
# [12] = molecular target: Glutathione peroxidase 1 (Homo sapiens) (UniProt P07203); experiment: Primary qHTS Assay for Inhibitors of Recombinant Selenoprotein Glutathione Peroxidase 1 (GPX1) (AID 1845191); also: nearly all actives have a fitted effect of over 65% in size
# Chain of Glutathione peroxidase 1 (Homo sapiens) (P07203 whole entry, looked up): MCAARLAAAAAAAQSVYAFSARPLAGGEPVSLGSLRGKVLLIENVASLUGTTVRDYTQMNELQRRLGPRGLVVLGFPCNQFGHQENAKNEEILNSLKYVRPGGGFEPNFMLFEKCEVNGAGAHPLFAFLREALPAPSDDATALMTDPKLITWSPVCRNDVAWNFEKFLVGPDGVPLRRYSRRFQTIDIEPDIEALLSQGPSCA
# Method in brief: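 GR-coupled assay: compounds preincubated 30 min at room temperature with GPX1, then reaction started with CHP; final 10 nM GPX1, 1 mM GSH, 0.5 mM CHP, 0.5 mM NADPH, 100 nM GR, 0.01% BSA, pH 7.5 Tris buffer. NADPH fluorescence (340/450 nm) read at 0 and 15 min.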
# [13] = molecular target: N-terminal Xaa-Pro-Lys N-methyltransferase 1 (Homo sapiens) (UniProt Q9BV86); experiment: Confirmatory qHTS for Inhibitors of N-terminal methyltransferase 1 (NTMT1): MTaseGlo Assay (AID 1645874); also: nearly all actives have a fitted effect of over 65% in size; also: potency is read from the fitted curve at half-maximal effect;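 as to activity change, negative = inhibition: luminescence from SAH made as NTMT1 methylates SPKRIA peptide using SAM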
# Chain of N-terminal Xaa-Pro-Lys N-methyltransferase 1 (Homo sapiens) (Q9BV86 whole entry, looked up): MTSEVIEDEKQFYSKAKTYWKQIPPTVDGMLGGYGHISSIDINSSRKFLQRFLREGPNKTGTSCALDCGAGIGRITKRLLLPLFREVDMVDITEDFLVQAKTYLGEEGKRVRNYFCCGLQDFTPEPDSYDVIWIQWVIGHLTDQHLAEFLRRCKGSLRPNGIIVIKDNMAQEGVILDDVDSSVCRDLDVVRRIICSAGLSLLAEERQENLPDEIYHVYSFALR
# Method in brief: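 Compounds are incubated with 125 nM NTMT1 and 100 uM SAM for 15 min before the SPKRIA peptide (1 uM) starts a 30 min room-temperature methylation. SAH is measured by coupled luciferase luminescence and curves fitted to a Hill equation.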
# [14] = molecular target: Rap guanine nucleotide exchange factor 4 (Homo sapiens) (UniProt Q8WZA2); experiment: Confirmatory qHTS for antagonist of cAMP-regulated guanine nucleotide exchange factor 4 (EPAC2) (AID 1645885); also: nearly all actives have a fitted effect of over 25% in size
smiles,measurement,setting,value
CCC(=O)NC(c1cccs1)c1cc(Cl)c2cccnc2c1O (stereo not drawn),Potency,[1],inactive
same,Potency,[2],inactive
same,outcome,[3],inactive
same,outcome,[4],inactive
same,outcome,[5],inactive
CN(Cc1cccs1)c1ncnc2ccc(-c3ccc4c(c3)OCO4)cc12,Potency,[1],inactive
same,Potency,[6],20.6 µM (active)
same,Potency,[7],20.6 µM (active)
same,activity,[8],-85.9%
same,Potency,[9],12.1 µM (active)
same,activity,[10],-70.6%
same,activity,[11],-84.2%
same,Potency,[12],inactive
Nc1ccc(-c2ccnc(NCCCNC(=O)c3c(Cl)cccc3Cl)n2)cc1,Potency,[1],inactive
same,Potency,[12],inactive
CC(=O)NC(c1ccco1)c1cc(Cl)c2ccccc2c1O (stereo not drawn),Potency,[1],inactive
same,Potency,[2],inactive
same,outcome,[3],inactive
same,activation,[4],3.62% [at 17.1 µM] (inactive)
Cc1cc2c(s1)c1cnn(Cc3cccc(C)c3F)c(=O)c1n2C,Potency,[1],inactive
same,Potency,[13],inactive
CN(C)C(=O)c1ccc(-c2cc[nH]c(=O)c2N)cc1,Potency,[1],inactive
same,Potency,[13],inactive
CC(C)(C)c1ccc(-c2csc(N3CCC(C(N)=O)CC3)n2)cc1,Potency,[1],inactive
same,Potency,[13],inactive
Nc1ncnc2c1C(c1ccccc1)c1c(ccc3ccccc13)O2 (stereo not drawn),Potency,[1],inactive
same,outcome,[3],inactive
same,outcome,[4],inactive
same,Potency,[14],inactive
CC(=O)Nc1sc2c(c1-c1ccc3scnc3c1)CCNC2,Potency,[1],inactive
same,Potency,[13],44.7 µM (active)
Cc1cc(C)nc(NC(=S)N2CCN(c3ncccc3C#N)CC2)c1,Potency,[1],inactive
same,Potency,[13],22.4 µM (active)
CCC(=O)NC(c1cc(Cl)c2ccccc2c1O)C(C)C (stereo not drawn),Potency,[1],inactive
same,outcome,[3],inactive
same,outcome,[4],inactive
same,Potency,[14],inactive
same,outcome,[5],inactive
